Sampled rows, rich in hits. Any-hit rate of the full collection: about 17%.
TDP1 cell CPT = growth inhibition of DT40 Tdp1-/-;hTDP1 cells with camptothecin (screen for TDP1 inhibitors); chicken DT40 Tdp1-/-;hTDP1 cells + 20 nM CPT, ATP luminescence, 48 h; Potency, µM (highest dose often 46.2 µM), hits mostly inhibitors; 420,000 tested, 12% active; note: nearly all actives have a fitted effect of over 55% in size
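Chicken DT40 Tdp1-/- cells complemented with human TDP1, 400 cells/well, exposed to compounds plus 20 nM camptothecin for at least 48 h at 37 C; viability read as ATP content by CellTiter-Glo luminescence.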
HT1080-NT tox = kills 2HG-producing HT-1080-NT fibrosarcoma cells. HT-1080-NT fibrosarcoma viability, CellTiter-Glo ATP luminescence, 48 h. Potency, µM (top dose mostly 46.1 µM), hits mostly cytotoxic. 360,000 tested, 1.6% active;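 note: NT is the 2HG producing partner of a matched IDH1 knockdown line; nearly all actives have a fitted effect of over 55% in size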
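Compounds were tested in concentration-response format on HT-1080-NT cells for 48 hours at 37 degrees C. Cell viability came from CellTiter-Glo luminescence; curves were classified by r2, response magnitude and activity.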
HT1080 IDH1KD tx = kills HT-1080 cells with IDH1 knockdown; HT-1080 IDH1 knockdown viability, ATP luminescence, 48 h; Potency, µM (doses to about 46.1 µM), actives largely listed as cytotoxic; 360,000 tested, 2% active; AID 686971
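After a 2 h attachment period, IDH1KD HT-1080 cells took pin-transferred compound for 48 h at 37 °C; ATP-based luminescence after 10 min room-temperature reagent incubation reported viability.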
TDP1 cell noCPT = qHTS for Inhibitors of human tyrosyl-DNA phosphodiesterase 1 (TDP1): qHTS in cells in absence of CPT; DT40 Tdp1-/- hTDP1 cells, no CPT, ATP luminescence, 48 h; Potency, µM (doses to about 46.2 µM), usual class: inhibitors; 420,000 tested, 15% active; AID 686978, 2013; note: nearly all actives have a fitted effect of over 55% in size
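Seeded 400 DT40-hTDP1 cells/well (vehicle DMSO, no 20 nM CPT); pinned compounds; ≥48 hr at 37 °C; CellTiter-Glo luminescence as viability measure.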
TGFb inhibitor = inhibitors of TGF-b signaling; HepG2 CAGA-GFP TGF-b/SMAD3 reporter, GFP fluorescence, 18 h; TGF-beta stimulated, 500 pg/mL final; Potency, µM (doses to about 46.1 µM), hits mostly inhibitors; 410,000 tested, 1.2% active; note: nearly all actives have a fitted effect of over 65% in size
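TGF-beta reporter screen: HEPG2 CAGA-GFP, 1% FBS, 500 pg/mL TGF-beta final, 18 h; per-cell GFP summed per well; curves fitted and categorized by class.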
HepG2 viability = kills HepG2 cells in TGF-b inhibitor counter-screen; 410,000 tested, 0.76% active; HepG2 CAGA-GFP viability, ATP luminescence, 18 h; AID 588856; Potency, µM (titrated, usually from 46.1 µM), most hits filed as cytotoxic
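HepG2 CAGA-GFP cells (1000/well, DMEM with 1% FBS) received compound, then TGF-beta at 500 pg/mL final, and were incubated 18 hours at 37 degrees C. Viability was read by CellTiter-Glo luminescence. Media-only wells were set as complete cell-killing and DMSO as no toxicity.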
A number is an active result; – = inactive; ? = inconclusive; · = not tested or not shown; [ ] = remark or other dose. Calls come from the whole dose curve; as a rule, active = well fitted curve in the direction sought with a large enough effect; inconclusive = small, poorly fitted or top-dose-only effect, or another doubt; inactive = no such curve, though single readings can be large; an effect the other way counts as inactive or inconclusive.

SMILES	TDP1 cell CPT	HT1080-NT tox	HT1080 IDH1KD tx	TDP1 cell noCPT	TGFb inhibitor	HepG2 viability
CCc1c(-c2ccccc2F)ncn1Cc1cccc(-c2ccccc2)c1	2.6µM	16µM	8.2µM	2.6µM	·	·
COc1ccc(S(=O)(=O)N(CC(=O)NCCSc2ccccn2)c2ccccc2)cc1	?	–	–	?	–	–
COc1ccc(NC(=O)N2CCCC3(CCN(C(=O)c4ccncc4)CC3)C2)cc1	–	·	·	–	·	·
CC1(Cc2ccccc2OC(F)(F)F)C(=O)Nc2cc(-c3ccccc3Cl)ccc21 (centres undefined)	?	?	?	?	?	–
CCc1nnc(NS(=O)(=O)c2ccc(N=Cc3c(C)[nH]n(-c4ccc(Cl)cc4)c3=O)cc2)s1	?	–	–	?	–	–
COc1ccc(-c2c(-c3cc(OC)cc(OC)c3)n(C)c3ccc(-c4cnc(OC)nc4)cc23)cc1	21µM	–	–	18µM	–	–
CCc1nnc(NC(=O)CSc2nc(-c3ccccc3)cc(-c3ccc(F)cc3)c2C#N)s1	9.2µM	–	–	?	–	–
COc1ccc(CCCC(=O)Nc2ccccc2F)cc1	–	–	–	–	–	–
CC(C)CN(CC(C)C)CC(O)COc1ccccc1Br (centres undefined)	?	?	?	15µM	11µM	11µM
COc1cc(C(=O)OCc2cccc(OC)c2OC)ccc1OCC(=O)N1CCOCC1	–	–[9.24 µM]	–	–	–	–
COc1ccc(NC(=O)C2CCCN2S(=O)(=O)c2ccc(Cl)cc2)cc1 (centres undefined)	–	–	–	?	–	–
O=C(NN=C1CCC(=NNC(=O)c2ccccn2)CC1)c1ccccn1	–	–	–	–	–	–
Cc1ccccc1NC1=C(Cl)C(=O)OC1OC(=O)c1ccco1 (centres undefined)	25.9µM	?	11.2µM	23.1µM	–	–
COc1ccccc1C1CC(c2ccc(Cl)cc2)Nc2ncnn21 (centres undefined)	15µM	–	–	21µM	–	–
COc1ccc(N2C(=O)CCSC23C(=O)N(Cc2ccc(F)cc2)c2ccccc23)cc1Cl (centres undefined)	9.2µM	·	·	8.2µM	–	–
O=C(CSC(=S)N1CCN(c2ccccc2)CC1)Nc1nc(-c2ccccc2)c(-c2ccccc2)o1	?	–	–	?	–	–
CCCN1CNc2c(c(=O)[nH]c(=S)n2CCc2cccc(C)c2)C1	?	–	–	?	·	·
O=C(CN1c2ccccc2Sc2ccccc21)NNC(=O)Nc1ccc(Cl)cc1	?	23µM	21µM	?	?	–
CSc1sc2ccccc2[n+]1CCCS(=O)(=O)[O-]	–	–	–	–	–	–
O=C(Nc1cc(S(=O)(=O)N2CCOCC2)ccc1N1CCCCC1)c1ccccc1	?	–	–	21µM	–	–
CCCOc1ccc(N)cc1N	5.2µM	?	?	4.1µM	?	–
CN1CCN(C(=O)CN(C)S(=O)(=O)c2cc(Cl)ccc2Cl)CC1	–	–	–	–	–	–
O=C([C@@H]1CC=C[C@@H]2CCN(C3CC3)C(=O)[C@@H]21)N1CCN(c2ccccc2)CC1	–	–	–	–	–	–
O=C(c1ccc2c3c(cccc13)CC2)C1CCCN(Cc2cccnc2)C1 (centres undefined)	–	–	–	?	–	–
C=CCn1c(-c2ccc(OC)cc2)nc2ccccc21	18µM	–	–	9.2µM	–	–
SMILES	TDP1 cell CPT	HT1080-NT tox	HT1080 IDH1KD tx	TDP1 cell noCPT	TGFb inhibitor	HepG2 viability
COc1ccc(C=O)cc1COc1ccc([N+](=O)[O-])c(C)c1	16µM	?	?	21µM	–	–
O=C(CSc1ccccc1)N1CCc2c([nH]c3ccccc23)C1c1ccc(F)cc1 (centres undefined)	?	·	·	?	?	–
COc1ccc(S(=O)(=O)NCc2ccc(C(=O)NCCN(C)Cc3ccccc3)cc2)cc1	18µM	–	–	21µM	–	–
Cc1cc(-c2ccccc2)nc2cc(C(=O)N(Cc3ccccc3)Cc3ccccc3)nn12	?	?	16µM	?	?	–
CCOC(=O)c1ccccc1NC(=O)CN(c1ccccc1OCC)S(C)(=O)=O	?	–	–	?	–	–
COCCN(C(=O)C1CC(=O)N(Cc2ccccc2)C1)c1nc(-c2ccc([N+](=O)[O-])cc2)cs1 (centres undefined)	16µM	–	–	21µM	–	–
COc1ccccc1-c1cc(-c2ccccc2)nc(SCC(=O)O)c1C#N	?	–	–	–	–	–
Cc1ccc2c(c1)N(CC(=O)NCCCN1C(C)CCCC1C)C(=O)c1cccnc1O2 (centres undefined)	–	–	–	–	–	–
O=C(CN1C(=O)c2ccccc2S1(=O)=O)Nc1ccon1	–	–	–	–	–	–
Cc1c(C(=O)NC(C)c2ccccc2)sc2ncnc(N(C)C3CCCCC3)c12 (centres undefined)	6.51µM	·	·	?	–	–
CN1OC[C@@H]2CN(Cc3ccc(Cl)cc3)[C@H](c3cccc(Br)c3)C[C@@H]21	?	–	–	16.4µM	?	–
Cc1ccc(-n2c(=O)c3cccnc3n2CC(=O)Nc2ccc(C)cc2Cl)cc1	?	·	·	13µM	–	–
COc1ccccc1N1CCN(C(=O)c2nc(-c3ccc(C)cc3)n3c2CCCCC3)CC1	–	·	·	?	?	–
COc1ccc(NC(=S)N(Cc2ccc(C(=O)O)cc2)Cc2ccc(OC)c(OC)c2)cc1	–	–	–	–	?	–
COCCNC(=S)N/N=C/c1ccccc1C(=O)O	–	–	–	–	–	–
CC(NCC(=O)Nc1ccccc1C(=O)NC1CC1)c1cccs1 (centres undefined)	–	–	–	–	–	–
